Reference: the supplement of paper PMC6555819

Each sequence was assayed on VDR homodimer (NR concentration 270 nM) (assay: PBM binding z-score (relative to random genomic background probes); higher = stronger binding; sequences stand for … in GC…GCGATTGACAGCGTAGAATGAAGG).
Procedure, shortened: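 Ligand-free nuclear receptor dimers were applied to custom Agilent 4×180K protein-binding microarrays whose double-stranded probes carried direct-repeat seeds, single-nucleotide variants, half-site ablations and random human genomic background sequences in 34-nt variable regions. Incubation lasted 1 h. Binding z-scores were computed against the random background probes from regression-normalized fluorescence.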

Question: AGAACGAGGGCACGCAGAGTTGATAGCAGAGTAG was tested. Which PBM binding z-score did it give?
Answer: Its PBM binding z-score is 1.86.

Question: For GCTGCTAGGTGAGGTTGGTCAGCTAACGGGTACG, which PBM binding z-score is on record?
Answer: The PBM binding z-score was -0.159.

Question: With GCAGACAGGTGAAACCCAGGTAACTCAGGGTGGC as the sequence, how does the PBM binding z-score read?
Answer: The PBM binding z-score was -0.563.

Question: With TGAATGCGGTTATAAGATCAGGGAACGTTGCAAA as the sequence, how does the PBM binding z-score read?
Answer: The PBM binding z-score was -0.171.

Question: ACTAGTTGGTCAGCTGAGGTCACAGACAATTCGG was tested. Which PBM binding z-score did it give?
Answer: The PBM binding z-score was 2.9.

Question: TCTCGGAGGACACGAAAGGTCAGAGCCCGACATC was tested. Which PBM binding z-score did it give?
Answer: The PBM binding z-score was 1.26.

Question: How did the PBM binding z-score turn out when GTACCGAGGTGAATAGGTCGTTGATGAGTAGGCG was run?
Answer: Its PBM binding z-score is 0.202.

Question: How did the PBM binding z-score turn out when CGTCCAAGGTCTTAGGAGGTCAGTGAAGACAGAT was run?
Answer: The PBM binding z-score was 1.33.

Question: Which PBM binding z-score does the source give for GGAACGAGGACATTCGAGTTGATAGCATGGCGAT here?
Answer: The PBM binding z-score was 1.65.

Question: With ACCGAAAGGTCGTGAGGTGAGTATACAGAAAGGC as the sequence, how does the PBM binding z-score read?
Answer: The PBM binding z-score was 0.625.

Question: For CGTCCAAGGTCAATGCTAGTTCAGTGAAAGCATT, which PBM binding z-score is on record?
Answer: The PBM binding z-score was 3.28.

Question: Which PBM binding z-score does the source give for ATCGAAAGGTCGAGGTGAGTATGGAGAAAGGGAA here?
Answer: The PBM binding z-score was 0.435.

Question: Which PBM binding z-score does the source give for TCAGACAGGTGAAGATAACTCAGGTACGCAGTCG here?
Answer: The PBM binding z-score was 0.623.

Question: How did the PBM binding z-score turn out when CCTACTGGGCCATCAGGTCATTAATATCAACGTT was run?
Answer: Its PBM binding z-score is 1.56.

Question: Which PBM binding z-score does the source give for CAAACTAGCTCAAGAGGTCAAAGTCCGCTTCCCG here?
Answer: Its PBM binding z-score is 3.55.

Question: With TCATATAGGTAAATGCTAGGTGTAAGTCCGATCT as the sequence, how does the PBM binding z-score read?
Answer: The PBM binding z-score was 0.144.

Question: How did the PBM binding z-score turn out when TGAACGAGGTTATAAGATCAGGGAACGTTGCAAA was run?
Answer: The PBM binding z-score was 0.372.

Question: How did the PBM binding z-score turn out when CCTACTGGGCCAAAGGTAATTGATTCCAATGCTC was run?
Answer: Its PBM binding z-score is -0.113.
